# Source: PubChem BioAssay
# Values without a mark were called inactive. The source made the active and inactive calls.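 Rule for the calls, unless noted: active = mean inhibition above 46.5%, the solvent-only control mean plus 3 SD; inactive = the rest.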
# Columns and labels:
# [1] = target: Nuclear receptor coactivator 3 (Homo sapiens) (UniProt Q9Y6Q9); assay: SRC3 coactivator transcriptional activity inhibitors, confirmation, cell-based, luminescence, quadruplicate (AID 588792;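 active = mean inhibition over 43.08%, the solvent-only control mean plus 3 SD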;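 note: 0% = DMSO treated cells and 100% = gossypol at 36 µM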); settings: HEK293 GAL4-SRC3 luciferase reporter, at 3.6 µM, stronger effect = higher value
# Chain of Nuclear receptor coactivator 3 (Homo sapiens) (Q9Y6Q9 whole entry, looked up, the tested form may be a part): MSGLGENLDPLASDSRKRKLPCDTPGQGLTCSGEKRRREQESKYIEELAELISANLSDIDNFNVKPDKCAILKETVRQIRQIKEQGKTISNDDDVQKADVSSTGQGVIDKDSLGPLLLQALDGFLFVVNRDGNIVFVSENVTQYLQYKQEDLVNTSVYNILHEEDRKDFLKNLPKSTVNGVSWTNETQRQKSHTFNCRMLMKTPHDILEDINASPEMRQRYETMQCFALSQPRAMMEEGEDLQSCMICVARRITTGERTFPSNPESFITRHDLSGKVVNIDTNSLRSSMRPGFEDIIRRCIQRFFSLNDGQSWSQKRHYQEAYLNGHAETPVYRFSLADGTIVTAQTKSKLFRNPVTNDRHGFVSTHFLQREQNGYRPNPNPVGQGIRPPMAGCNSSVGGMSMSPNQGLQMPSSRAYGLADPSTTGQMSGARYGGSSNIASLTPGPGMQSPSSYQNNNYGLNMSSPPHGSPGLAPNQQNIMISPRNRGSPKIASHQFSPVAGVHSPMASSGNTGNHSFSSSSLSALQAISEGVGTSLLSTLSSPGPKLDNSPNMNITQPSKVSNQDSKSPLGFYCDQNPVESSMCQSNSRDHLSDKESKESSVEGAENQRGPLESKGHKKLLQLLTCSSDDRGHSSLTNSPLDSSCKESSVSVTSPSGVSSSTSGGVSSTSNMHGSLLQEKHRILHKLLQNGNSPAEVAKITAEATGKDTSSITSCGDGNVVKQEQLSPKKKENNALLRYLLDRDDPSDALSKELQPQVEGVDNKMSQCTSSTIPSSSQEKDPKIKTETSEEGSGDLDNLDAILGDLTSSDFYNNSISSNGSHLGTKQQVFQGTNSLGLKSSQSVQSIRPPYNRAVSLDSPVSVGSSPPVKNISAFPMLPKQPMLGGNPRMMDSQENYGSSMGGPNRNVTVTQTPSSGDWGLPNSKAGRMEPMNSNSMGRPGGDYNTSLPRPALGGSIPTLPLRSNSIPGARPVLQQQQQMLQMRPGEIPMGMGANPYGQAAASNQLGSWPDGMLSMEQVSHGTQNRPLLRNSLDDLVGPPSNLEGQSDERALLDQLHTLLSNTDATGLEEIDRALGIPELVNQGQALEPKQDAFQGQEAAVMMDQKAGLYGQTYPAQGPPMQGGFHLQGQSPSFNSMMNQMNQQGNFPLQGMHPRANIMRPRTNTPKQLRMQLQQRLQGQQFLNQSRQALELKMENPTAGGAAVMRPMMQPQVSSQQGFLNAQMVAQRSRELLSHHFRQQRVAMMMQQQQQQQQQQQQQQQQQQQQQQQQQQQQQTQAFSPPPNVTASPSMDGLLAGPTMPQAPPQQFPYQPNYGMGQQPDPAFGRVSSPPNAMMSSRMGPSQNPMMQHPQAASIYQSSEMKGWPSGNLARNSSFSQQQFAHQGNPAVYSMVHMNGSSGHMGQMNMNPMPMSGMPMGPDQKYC
# [2] = tested on: transactivating tegument protein VP16 (Human herpesvirus 1), Gal4-VP16 luciferase reporter; assay: VP16 transactivation inhibitors, counter-screen for SRC3 inhibitor project, cell-based, luminescence, high throughput (AID 588794; in the data active = inhibition above about 30%); settings: mammalian cells, VP16-driven luciferase reporter luminescence; at 3.6 µM; stronger effect = higher value
# [3] = tested on: transactivating tegument protein VP16 (Human herpesvirus 1); assay: VP16 transactivation reporter inhibitors, counter-screen for SRC2 inhibitor project, cell-based, luminescence, single concentration (AID 652007; in the data active = inhibition above about 36%); settings: cell-based VP16 transactivation luciferase reporter, at 8.9 µM, stronger effect = higher value
# [4] = target: Nuclear receptor coactivator 2 (Homo sapiens) (UniProt Q15596); assay: SRC2 coactivator transcriptional activity inhibitors, confirmation, cell-based, luminescence, HEK293, triplicate (AID 652008); settings: HEK293 GAL4-SRC2 luciferase reporter, at 8.9 µM, stronger effect = higher value;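 note: 0% = DMSO-treated cells and 100% = Gossypol at 36 µM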
# Chain of Nuclear receptor coactivator 2 (Homo sapiens) (Q15596 whole entry, looked up, the tested form may be a part): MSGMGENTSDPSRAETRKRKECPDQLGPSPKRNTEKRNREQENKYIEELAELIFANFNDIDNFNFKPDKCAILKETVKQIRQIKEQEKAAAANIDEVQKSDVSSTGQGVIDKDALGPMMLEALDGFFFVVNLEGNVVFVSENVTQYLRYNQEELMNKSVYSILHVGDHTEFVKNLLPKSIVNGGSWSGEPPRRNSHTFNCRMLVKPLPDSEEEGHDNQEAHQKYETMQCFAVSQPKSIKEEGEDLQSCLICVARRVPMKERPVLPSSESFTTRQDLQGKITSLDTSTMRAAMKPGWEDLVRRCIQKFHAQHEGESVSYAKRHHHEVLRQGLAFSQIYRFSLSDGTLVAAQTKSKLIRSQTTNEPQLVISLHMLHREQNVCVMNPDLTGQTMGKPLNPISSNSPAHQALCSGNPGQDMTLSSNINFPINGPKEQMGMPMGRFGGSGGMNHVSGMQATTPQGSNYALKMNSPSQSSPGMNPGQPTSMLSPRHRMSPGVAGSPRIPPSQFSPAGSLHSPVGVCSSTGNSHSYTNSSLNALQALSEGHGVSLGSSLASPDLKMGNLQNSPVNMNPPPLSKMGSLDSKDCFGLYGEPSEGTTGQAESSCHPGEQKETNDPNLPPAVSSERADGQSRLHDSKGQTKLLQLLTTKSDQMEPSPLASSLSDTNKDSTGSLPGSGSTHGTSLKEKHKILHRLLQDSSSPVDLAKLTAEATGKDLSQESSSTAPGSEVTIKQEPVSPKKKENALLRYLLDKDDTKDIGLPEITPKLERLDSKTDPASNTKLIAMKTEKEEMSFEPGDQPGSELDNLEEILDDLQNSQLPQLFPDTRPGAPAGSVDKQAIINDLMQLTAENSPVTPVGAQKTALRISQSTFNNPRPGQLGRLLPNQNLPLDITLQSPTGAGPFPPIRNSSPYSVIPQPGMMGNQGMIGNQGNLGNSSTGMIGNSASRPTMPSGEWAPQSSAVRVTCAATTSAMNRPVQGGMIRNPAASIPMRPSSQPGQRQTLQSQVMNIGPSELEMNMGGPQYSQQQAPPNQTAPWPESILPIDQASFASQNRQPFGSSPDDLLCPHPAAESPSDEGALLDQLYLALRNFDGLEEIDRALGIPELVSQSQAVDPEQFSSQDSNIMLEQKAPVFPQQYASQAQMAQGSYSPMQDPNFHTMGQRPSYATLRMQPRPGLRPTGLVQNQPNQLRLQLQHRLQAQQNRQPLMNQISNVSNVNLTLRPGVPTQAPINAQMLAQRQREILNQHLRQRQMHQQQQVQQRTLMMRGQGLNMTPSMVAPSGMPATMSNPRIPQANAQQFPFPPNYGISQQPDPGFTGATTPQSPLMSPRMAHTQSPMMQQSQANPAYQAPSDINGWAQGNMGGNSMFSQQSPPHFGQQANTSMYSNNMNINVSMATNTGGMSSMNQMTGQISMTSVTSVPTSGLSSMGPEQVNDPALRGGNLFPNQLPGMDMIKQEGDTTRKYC
Structure (SMILES),inhibition [1],inhibition [2],inhibition [3],inhibition [4]
O=S(=O)(c1ccc(F)cc1)c1snnc1-c1ccccc1,29%,8.39%,27.8%,28.7%
COC(=O)c1ccc2c(=O)n(CCCCCC(=O)O)c(=S)[nH]c2c1,16.4%,15.1%,6.79%,32.2%
CC(C)(C)C(=O)Nc1ccc(-c2cc3cc(Cl)ccc3o2)cc1,-53%,-26.2%,-83.9%,-30.7%
Cc1ccc(C(=O)NNC(=O)CCCN2C(=O)/C(=C/c3ccccc3Cl)SC2=S)cc1,20.4%,21.8%,53.4% (active),60.2% (active)
CCCCCCCN(c1ccccc1)[C@@H]1C[C@H]2CCCC(=O)N3CC[C@@H](C1)[C@@H]23,6.93%,30.5% (active),25%,35%
COc1ccc(N(C(=O)CCl)C(C(=O)NCCc2ccccc2)c2cccs2)cc1Cl (configuration not stated),46.4% (active),41.7% (active),29.9%,64.9% (active)
CCc1ccc(/C=C/C(=O)c2c(C)cc(C)[nH]c2=O)cc1,55.5% (active),50.1% (active),17.5%,40.1%
O=C(O)c1ccc(N/N=C/c2ccc3c(c2)OCO3)cc1,-1.59%,-12.1%,-0.58%,51.3% (active)
CC(C)N(CC(=O)Nc1ccc(Cl)cc1C(F)(F)F)C(=O)CCl,44% (active),35.6% (active),25.9%,59.2% (active)
CCOc1cc(/C=C2\COc3ccccc3C2=O)ccc1OCC(=O)N(C)C,17.5%,28.5%,32.2%,27.8%
CC(=O)Nc1ccc(NC2=C/C(=N/S(=O)(=O)c3cccs3)c3ccccc3C2=O)cc1,3.29%,9.98%,9.81%,49.5% (active)
Cc1ccc(C2=NN(C(=O)CCl)C(c3ccco3)C2)o1 (configuration not stated),38.2%,7.74%,15.3%,51.2% (active)
Cc1cccc(C)c1NS(=O)(=O)c1ccc(-c2cnc(C3CC3)o2)cc1,43.2% (active),15.3%,2.97%,17.2%
Cc1ccc(/C=C2\SC(=S)N(CCCC(=O)Nc3ccc(O)cc3)C2=O)cc1,18.4%,10.3%,36.9% (active),69.4% (active)
COc1ccc(-c2noc(CCC(=O)NCCCN3CCC(Cc4ccccc4)CC3)n2)cc1,-0.27%,10.7%,-4.69%,15.6%
C=C(C(=O)c1ccccc1)C(C)C(=C)C(=O)c1ccccc1,44.4% (active),33.4% (active),53.9% (active),51.8% (active)
O=C(O)CCn1c(O)c(C=C2N=c3ccccc3=N2)sc1=S,12.5%,13.2%,34.1%,72.1% (active)

Structure (SMILES),inhibition [1],inhibition [2],inhibition [3],inhibition [4]
Cc1nnc(SC(=O)N2c3ccccc3Sc3ccccc32)s1,80.8% (active),28.2%,37.9% (active),60.4% (active)
Cc1ccc(C2=NN(C(=O)CCl)C(c3cccs3)C2)o1 (configuration not stated),36.8%,13.5%,17.2%,56.9% (active)
COc1cc(/C=C/C(=O)c2ccc(F)cc2)cc(OC)c1OC,50.5% (active),34.7% (active),21.9%,28.1%
Cc1cc(C)cc(OCC(=O)NCC2CCCO2)c1 (configuration not stated),18.4%,-9.18%,-1.96%,28.9%
Cc1c(/C(O)=C2\C(=O)C(=O)N(CCN(C)C)C2c2ccccc2)cnn1-c1ccccc1 (configuration not stated),15.8%,-3.19%,-15.3%,10.1%
O=C(/C=C\Nc1ccc2c(c1)OCO2)c1ccccn1,22.5%,14.7%,29.3%,62% (active)
COc1ccc(-c2csc3ncnc(NCCN4CCOCC4)c23)cc1,34.1%,37.6% (active),0.34%,41.1%
O=C(c1ccc(S(=O)(=O)c2ccc(F)cc2)c([N+](=O)[O-])c1)N1CCCCCC1,11.4%,18.9%,15.7%,29.9%
COc1ccc(NC(=O)/C(Cl)=C(/Cl)S(=O)(=O)Cc2ccccc2)cn1,-15.3%,8.74%,80.4% (active),72.4% (active)
CCN(c1cccc(C)c1)c1ncnc2nc[nH]c12,35.9%,21.8%,-7.68%,28.4%
Cc1ccc(NC(=O)c2ccccc2NS(=O)(=O)c2ccc(F)cc2)cc1S(=O)(=O)N1CCCCC1,12.2%,24%,10.3%,27.6%
O=c1cc(CCl)nc(Cc2c(Cl)cccc2Cl)[nH]1,21.2%,-8.27%,16.8%,54.1% (active)
O=C(O)CCCCCN1C(=O)CSC1=S,-1.77%,2.06%,-0.37%,7.01%
CCC(=O)c1ccc(O)c(CC=C(C)C)c1,35.8%,23.9%,-16.9%,14.5%
Cc1noc(C)c1COC(=O)c1cccc(S(=O)(=O)N2CCCCCC2)c1,8.78%,20.2%,9.01%,13%
CCN(CC)S(=O)(=O)c1ccc(N/N=C/c2cc(OC)ccc2O)nc1,31.4%,31% (active),-11%,19.9%
